According to PubChem BioAssay AID720690 (Broad Institute, 2013):
Results with a measured potency or affinity are listed apart. Calls of active or inactive are those of the source.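 How the source made its calls: active means every repeat run showing a signal drop whose fitted half-maximal concentration is at most twice the top tested concentration; inconclusive means repeat runs disagree, or flat partial drop, or poor fit; inactive means the rest.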

Assay: general mammalian cell viability loss – activator set, cherry-pick, cytotoxicity control for miR-122 modulator project, dose response (AID 720690)
Details: HEK293T viability, CellTiter-Glo luminescence, 48 h; series mostly up to 26 µM
With `C[C@H]1CCCCO[C@@H](CN(C)CC2CCCCC2)[C@@H](C)CN([C@@H](C)CO)C(=O)c2cc(NC(=O)Nc3cccc4ccccc34)ccc2O1` the outcome was “inactive”.
For `CN1C(=O)c2cc(NC(=O)Nc3ccc(Cl)cc3)ccc2OC[C@H]2O[C@H](CC(=O)NCCN3CCCCC3)CC[C@H]21`, the outcome was “inactive”.
With `CCCNC(=O)N1C[C@@H]2[C@H](c3ccccc31)[C@@H](CO)N2C(=O)C1CCOCC1` the outcome was “inactive”.
With `Cc1cnc(NC(=O)c2cc3c(C)nn(-c4ccccc4)c3s2)s1` the outcome was “inactive”.
For `CNC(=O)C[C@H]1CC[C@H]2[C@@H](COc3ccc(NC(=O)C4CC4)cc3C(=O)N2C)O1`, the outcome was “inactive”.
In the case of `CCC(=O)N1C[C@H]2[C@@H](c3ccccc31)[C@H](CO)N2Cc1cc(F)ccc1F`, the outcome is reported as “inactive”.
With `COCC(=O)N1[C@H](CO)[C@@H](c2ccccc2)[C@H]1CN(C)C(=O)c1ccncc1` the outcome was “inactive”.
For `O=C(COC(=O)c1ccccc1)Nc1cc(Cl)ccc1Oc1ccccc1`, the outcome was “inactive”.
With `CCN(C[C@H]1[C@H](c2ccccc2)[C@@H](CO)N1C(=O)C1CC1)C(=O)NC1CCCC1` the outcome was “inactive”.
With `CCNC(=O)C[C@@H]1CC[C@H]2[C@@H](COc3ccc(NC(=O)Nc4ccc(F)cc4)cc3C(=O)N2C)O1` the outcome was “inactive”.
For `CN1CCN(c2ccc(Cl)cc2NC(=O)c2ccc(S(=O)(=O)N3CCCCCC3)cc2)CC1`, the outcome was “inactive”.
In the case of `CN(Cc1ccccc1)C(=O)COC(=O)c1ccccc1Nc1ccccc1`, the outcome is reported as “inactive”.
For `CC(=O)Nc1ccc2c(c1)C(=O)N(C)[C@H]1CC[C@@H](CC(=O)NCc3ccc4c(c3)OCO4)O[C@@H]1CO2`, the outcome was “inactive”.
